The source of these data is PubChem BioAssay AID1850 (Southern Research Specialized Biocontainment Screening …, 2009).

The whole screen tested about 310,000 compounds, of which about 1,000 (0.32%) were called active. The rule behind the calls is not given here. The list is a sample of the results. Results with a measured potency or affinity are listed apart.

The experiment is described as follows: PhoP regulon inhibitors, Salmonella typhi PhoP promoter GFP reporter, confirmatory (AID 1850).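 Note: 0% = induced wells with vehicle and 100% = uninduced wells.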 To be noted: fluorescence, 4 h, at 50 µM, active compounds read high.
Consider `Cc1ccccc1OCC(=O)Nc1nc2ccccc2[nH]1`, for which the inhibition (commonly the relative decrease from the control value, in per cent) is 9.79% (inactive).

`COc1cccc(CN2CCNC(=O)C2CC(=O)N2CCOc3ccccc3C2)c1OC` (centres undefined): the inhibition is -0.13% (inactive). The same measure for `O=c1cc(-c2ccccc2)nc(SCCOc2ccccc2Cl)[nH]1`: 3.72% (inactive); for `Cc1ccc(C(=O)Nc2cccnc2)cc1S(=O)(=O)N1CCCC1`: -5.54% (inactive); for `O=c1[nH]c(=S)[nH]c(O)c1N=Nc1ccc2c(c1)OCO2`: -4.29% (inactive). The same measure for `Cc1ccc(Cl)cc1N1CCN(C(=O)Cc2ccc(-n3c(=O)[nH]c4ccsc4c3=O)cc2)CC1`: 2.93% (inactive). As for `O=C1Nc2ccccc2/C1=C/c1ccccc1F`, the inhibition is -2.26% (inactive). On to `O=C(c1nc2ccccn2c1CN1CCN(c2ccccc2O)CC1)N1CCCC1`, for which the inhibition is -2.41% (inactive).

For `OC(C#CCN1CCCCC1)c1ccccc1` (centres undefined), the inhibition is -17.1% (inactive). The same measure for `Cc1ccc(NC(=O)CSc2ncccc2C(=O)Oc2cccc([N+](=O)[O-])c2)cc1Cl`: -7.7% (inactive). `CCOc1ccc(S(=O)(=O)NCCC(=O)NCc2cccnc2)cc1`: the inhibition was 9.15% (inactive). The same measure for `C#CCOCCOCCOCCNc1nc(N2CCN(C(=O)CCCCCCCCCCNC(=O)[C@@H](CCC(=O)O)n3cc(CCCCCN)nn3)CC2)nc(N2CCN(C(=O)CCCCCCCCCCNC(=O)[C@H]([C@@H](C)CC)n3cc(CCCCCN)nn3)CC2)n1`: -8.02% (inactive). For `C#CCOCCOCCOCCNc1nc(N2CCN(C(=O)CCCCCCCCCCNC(=O)[C@H]([C@@H](C)CC)n3cc(CCCCCN)nn3)CC2)nc(N2CCN(C(=O)CCCCCCCCCCNC(=O)[C@H](CCCCN)n3cc(CCCC(=O)O)nn3)CC2)n1` the value was -21.1% (inactive); for `C#CCOCCOCCOCCNc1nc(N2CCN(C(=O)CCCCCCCCCCNC(=O)[C@H]([C@@H](C)CC)n3cc(CCCCCN)nn3)CC2)nc(N2CCN(C(=O)CCCCCCCCCCNC(=O)[C@@H]([C@H](C)O)n3cc(C)nn3)CC2)n1`, 60.5% (inactive); for `C#CCOCCOCCOCCNc1nc(N2CCN(C(=O)CCCCCCCCCCNC(=O)[C@H](CCCCN)n3cc(CCO)nn3)CC2)nc(N2CCN(C(=O)CCCCCCCCCCNC(=O)[C@@H]([C@H](C)O)n3cc(C)nn3)CC2)n1`, -15.8% (inactive). As for `CCC(Oc1ccc(C)cc1)C(=O)Nc1ccc2c(c1)n(C)c(=O)n2C` (centres undefined), the inhibition was -3.92% (inactive). The same measure for `CCNC(=O)CC1SC(=Nc2cccc3ccccc23)N(C)C1=O` (centres undefined): -5.94% (inactive); for `CCN(CC(=O)NC(=O)Nc1ccccc1F)Cc1ccccc1`: -3.48% (inactive); for `CCN1CCN(C(=O)CCCn2c(C)c3cnn(-c4ccccc4)c(=O)c3c2C)CC1`: -6.37% (inactive). The same measure for `O=C(CN(CCO)c1ccccc1)Nc1ccc(Cl)c(S(=O)(=O)N2CCOCC2)c1`: -1.19% (inactive). For `C=CCNc1ncnc2c1[nH]c1ccccc12` the value was -0.69% (inactive); for `Clc1ccc2[nH]c3c(NCCN4CCOCC4)ncnc3c2c1`, 0.11% (inactive).

`Clc1ccc2[nH]c3c(NCC4CCCO4)ncnc3c2c1` (centres undefined): the inhibition was -14% (inactive).

Turning to `Cc1ccc2[nH]c3c(NCc4ccccc4)ncnc3c2c1`, the inhibition was -1.37% (inactive). The same measure for `CCCNC(=O)c1oc2ccc3c(c2c1C)C=CC(C)(C)O3`: -5.94% (inactive). The same measure for `Cc1nc2ccccn2c1C(=O)NNC(=S)Nc1ccc(Cl)cc1`: 0.64% (inactive); for `COc1ccc(C[C@H]2CN3C(=NC[C@H]3Cc3ccccc3)N2CCNC(=O)c2ccc(C)c(Br)c2)cc1`: 26.2% (inactive); for `Cc1ccc(C(=O)NCCN2C3=NC[C@H](Cc4ccc(O)cc4)N3C[C@H]2Cc2ccc(O)cc2)cc1Br`: 12.4% (inactive).

In the case of `O=C(Nc1ccnn1C1CCN(C/C=C/c2ccccc2)CC1)C1CCCC1`, the inhibition is -2.03% (inactive). Turning to `COC(=O)C1=NN(c2ccc(C)cc2)C2(S1)SC(C(C)=O)=C(C)N2c1ccccc1` (centres undefined), the inhibition is -16.3% (inactive). Regarding `CC(C)(C)NCC(O)COc1ccc(Br)cc1` (centres undefined), the inhibition was -6.26% (inactive).

In the case of `CC(=O)c1cccc(OCC(O)CNCCc2ccc(Cl)cc2)c1` (centres undefined), the inhibition was 4.73% (inactive). As to `OC(CNCc1ccccc1)COc1ccccc1` (centres undefined), the inhibition is 18.5% (inactive). As to `Cc1cc(Cl)ccc1OCC(O)CNCCc1ccc(S(N)(=O)=O)cc1` (centres undefined), the inhibition is -14.1% (inactive).

Take `COc1ccc(CCNCC(O)COc2ccc(Cl)cc2)cc1OC` (centres undefined): the inhibition was 5.92% (inactive).

`COc1ccc(NCC(O)COc2ccc(C(C)(C)C)cc2)cc1` (centres undefined): the inhibition is 10.5% (inactive). The same measure for `OC(CNCCC(c1ccccc1)c1ccccc1)COc1ccccc1` (centres undefined): -4.1% (inactive); for `OC(CNCc1ccc(Cl)cc1)COc1ccccc1` (centres undefined): 11.1% (inactive); for `CC1=NN(C(=O)c2c(Br)cnn2C)C(O)(C(F)(F)F)C1` (centres undefined): 14.8% (inactive).

For `CC(C)(C)c1ccc(C(=O)NNC(=S)NC(=O)c2cccnc2)cc1`, the inhibition was 7.73% (inactive). On to `CCn1c(SCC(=O)Nc2oc(C)c3c(C)n[nH]c(=O)c23)nc2sc(C)c(C)c2c1=O`, for which the inhibition is -1.81% (inactive). With `CCOc1ccc(NC(=O)C2CCCN(S(=O)(=O)c3ccc4[nH]c(=O)ccc4c3)C2)cc1` (centres undefined), the inhibition is 4.78% (inactive). For `COc1ccc(NC2c3ccccc3C(=O)N2c2ccccn2)cc1` (centres undefined) the value was 0.4% (inactive); for `COc1ccc(C(C)=O)cc1CSc1nnc(Nc2ccc(C)cc2)s1`, 7.09% (inactive); for `Cc1nn2c(-c3cccnc3)ccnc2c1-c1ccccc1`, -4.51% (inactive). For `COc1ccc(N2C(=O)CC(C#N)=C2N)cc1` the value was 17.1% (inactive); for `COc1ccc(-n2nc(C)c3c(=O)c4c([nH]c32)CCCC4)cc1`, 7.61% (inactive); for `Cc1cccc(NC(=O)CN2C(=O)C(C)Oc3ccccc32)n1` (centres undefined), -5.84% (inactive). For `CN1C(=O)Cc2cc(S(=O)(=O)N3CCN(c4ccc(Cl)cc4)CC3)ccc21` the value was 3.82% (inactive); for `C=CCc1c(C)nc(C)nc1N/N=C/c1ccccc1O`, -9.46% (inactive); for `COc1ccc(OCCCC(=O)OC(C)C(=O)Nc2cccc(C(C)=O)c2)cc1` (centres undefined), 15.1% (inactive).

`O=C(Cn1cc([N+](=O)[O-])ccc1=O)NCc1ccc(Cl)cc1Cl`: the inhibition was -7.2% (inactive). Turning to `COC(=O)c1ccc(CNCC(O)COc2ccc(-c3ccccc3)cc2)cc1` (centres undefined), the inhibition is 10.8% (inactive). As to `CC(C)N(CCNCC(O)COc1ccc(C(C)(C)c2ccccc2)cc1)C(C)C` (centres undefined), the inhibition is -17.3% (inactive).
